From the OligoGym collection come the findings set out here.
Note: reference of the scale not given here.

The target of the first experiment is LRRC15. Description: pooled miR-30 sensor sort-seq; sequence = guide strand. To be noted: shRNA.
The sequence TTGAGTTCAGTGATGTGCGTGT displayed a sensor-assay potency score (higher = more potent) of 0.975.

In turn, TTGGACAGGTAGAGTCTCTGGA registered a sensor-assay potency score (higher = more potent) of 0.0615.

In the case of AACAGCAACGTTGACATTGATG, the sensor-assay potency score (higher = more potent) was -1.31.

As for TCTTGCAGCAGCAACAGCCGAC, the sensor-assay potency score (higher = more potent) was -0.387.

Turning to TAACCTAGGCTGGTTGAGCAGG, the sensor-assay potency score (higher = more potent) is -0.94.

As for TTGTTGGACAGGTAGAGTCTCT, the sensor-assay potency score (higher = more potent) was -0.632.

Sequence TTGCTGAAGACATTGTCGGGTA had a sensor-assay potency score (higher = more potent) of 0.015.

With TTCTTGCAGCAGCAACAGCCGA, the sensor-assay potency score (higher = more potent) is -1.7.

On to TTGAGCAGGAGCCAGTTGCGGA, for which the sensor-assay potency score (higher = more potent) was -0.932.

On to TTGAGGTTGCTGCACTGGGAGA, for which the sensor-assay potency score (higher = more potent) is -1.66.

For the sequence TTCTTCTCAATCCTCAGGGCGA, the sensor-assay potency score (higher = more potent) is -1.09.

The target in a further experiment is LRRC19. The experiment is described as above. To be noted: shRNA.
The sequence TTGATTATGAGGACTCAGCAAA returned a sensor-assay potency score (higher = more potent) of -0.795.

In the case of TATAGTAACATCTTTCTTGATA, the sensor-assay potency score (higher = more potent) is -0.839.

The sequence TTATGTAAGATAGTAACCTTGT gave a sensor-assay potency score (higher = more potent) of 0.182.

TAACTGTCAACTACCGAGGAGT had a sensor-assay potency score (higher = more potent) of -0.999.

TTACTGTATTTGAACCTGCTTG: the sensor-assay potency score (higher = more potent) is -0.499.

Take TATGTCTGTAGAACTCTTGTGT: the sensor-assay potency score (higher = more potent) came to 0.236.

TAAACTGTAGTGATCCTGCATT yielded a sensor-assay potency score (higher = more potent) of -0.636.

In the case of TTCATGAATAATTTAGACCTTT, the sensor-assay potency score (higher = more potent) was -0.134.

With TATGTAACTGTCAACTACCGAG, the sensor-assay potency score (higher = more potent) is -0.747.

TTTGATATTGTAGCTCTGCAGG yielded a sensor-assay potency score (higher = more potent) of -1.09.

Consider TTCTGCTTCATGCTCTTCCAGG, for which the sensor-assay potency score (higher = more potent) is -0.767.

The next experiment deals with LRRC1. The experiment is described as above. To be noted: shRNA.
As to TTTCGTAATTTGACTAGCTGGA, the sensor-assay potency score (higher = more potent) is 0.0536.

In the case of TAGTTTTCCAATGCCATCCGGA, the sensor-assay potency score (higher = more potent) was -0.337.

Take TTGCCTGTGACACCTCTGCAGG: the sensor-assay potency score (higher = more potent) is -1.09.

TCTCTTGACAAGTAGGTTCAGA: the sensor-assay potency score (higher = more potent) is -0.443.

Sequence TCTGTTGACAGCACGCTCGTTC displayed a sensor-assay potency score (higher = more potent) of 0.237.

Turning to TTTTCTGTAAGAACTAACTCAG, the sensor-assay potency score (higher = more potent) is -0.115.

For TTGACAGCACGCTCGTTCCAGG, the sensor-assay potency score (higher = more potent) is -1.01.

The sequence TTCTAGTCTTCGCAGCTGGGTA returned a sensor-assay potency score (higher = more potent) of -0.92.

TTTCTGTAAGAACTAACTCAGT yielded a sensor-assay potency score (higher = more potent) of -0.926.

Sequence TTTTGTTTGAGTCCAGTCCTTT registered a sensor-assay potency score (higher = more potent) of -0.559.

TAGCTGGAAAAATTGCTCGGGC showed a sensor-assay potency score (higher = more potent) of -0.498.

In the case of TTCTTCTAGTCTTCGCAGCTGG, the sensor-assay potency score (higher = more potent) is -0.37.

The target in another experiment is LRRC45. The description is as above. The settings on record: shRNA.
Take TTGAGAGCGTTGATGATGGAGT: the sensor-assay potency score (higher = more potent) was -0.215.

Take TTATCAATAGTCTCCATCAAGT: the sensor-assay potency score (higher = more potent) is -1.42.

The sequence TTCAGCTCAGCTGACATGCTGG yielded a sensor-assay potency score (higher = more potent) of -0.387.

TTGGCAGCAGACAAGTCTCTGA displayed a sensor-assay potency score (higher = more potent) of -0.793.

Turning to TGAACTTCCGCTCCAACTCGTC, the sensor-assay potency score (higher = more potent) was -0.925.

ATGCTGGTCATCTCCTGCCTGG had a sensor-assay potency score (higher = more potent) of -1.52.
